Records with an inconclusive call do not appear. Active and inactive are the calls of the source. The calls were made as follows, unless noted: active = hit-call score of the fitted dose curve at least 0.9, where 1 is the maximum; inconclusive = response in the unintended direction; inactive = score below 0.9.
Columns and labels:
[1] = read-out: organic anion transporter (SLCO1B1), SLCO1B1 (gene 10599); assay: CLD_SLCO1B1_48hr: CellzDirect (CLD) Gene Expression Assay for organic anion transporter (SLCO1B1) at 48 hours (AID 2283707)
Method in brief: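 Primary human hepatocytes from two donor preparations dosed daily for two days with multiple concentrations, 0.2% DMSO vehicle. SLCO1B1 mRNA at 48 h by quantitative nuclease protection assay, chemiluminescence; gain-of-signal fitted versus DMSO.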

[2] = STM_H9_OrnithineISnorm_perc: Stemina devTOX quickPredict H9 human embryonic stem cell (hESC)-based Assay for Ornithine (ORN) Metabolite Biomarker, Normalized (AID 2283712; active = hit-call score of the fitted dose curve at least 0.9, where 1 is the maximum; inactive = score below 0.9;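 also: ornithine released into spent medium during last day measured by mass spectrometry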)
Method in brief: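 Undifferentiated H9 hESCs exposed 72 h with daily media and compound renewal; final 24-h conditioned medium analysed by UPLC-HRMS. Ornithine peak area normalised to spiked C13 standard and to median 0.1% DMSO control; viability by CellTiter-Fluor.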

[3] = STM_H9_CystineISnorm_perc: Stemina devTOX quickPredict H9 human embryonic stem cell (hESC)-based Assay for Cystine (CYSS) Metabolite Biomarker, Normalized (AID 2283713; active = hit-call score of the fitted dose curve at least 0.9, where 1 is the maximum; inactive = score below 0.9)
Method in brief: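 Undifferentiated H9 hESCs exposed 72 h, compound and media replaced every 24 h; final 24-h media analysed by UPLC-HRMS. Cystine normalized to C13 spike-in standard and median 0.1% DMSO control.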

[4] = Tanguay_ZF_120hpf_ActivityScore_legacy: (Legacy) Oregon State University Tanguay Lab 120 Hour Post-fertilization zebrafish Assay Score for Activity (AID 2283742);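 as to AC50: dechorionated Tropical 5D wild-type zebrafish embryos held singly per well; static exposure from 6 hpf until 120 hpf at 28 °C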
Method in brief: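 Dechorionated Tropical 5D embryos, one per well from 6 hpf, statically exposed to 120 hpf at 28 °C in 0.64% DMSO. Mortality and malformations scored binary by brightfield microscopy; activity score combines 18 endpoints, fitted positively versus DMSO.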

[5] = read-out: alkyl and aryl transferase (GSTA2), GSTA2 (gene 2939); assay: CLD_GSTA2_48hr: CellzDirect (CLD) Gene Expression Assay for alkyl and aryl transferase (GSTA2) at 48 hours (AID 2283708);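 also: active means mRNA induction above DMSO vehicle baseline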
Method in brief: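 Primary human hepatocytes dosed daily for two days (0.2% DMSO vehicle), harvested at 48 h. GSTA2 mRNA induction measured by quantitative nuclease protection assay with chemiluminescent imaging, fitted for gain of signal relative to DMSO.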

[6] = read-out: glucuronosyltransferase (UGT1A1), UGT1A1 (gene 54658); assay: CLD_UGT1A1_48hr: CellzDirect (CLD) Gene Expression Assay for glucuronosyltransferase (UGT1A1) at 48 hours (AID 2283709);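 also: actives increase expression relative to DMSO so potency refers to induction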
Method in brief: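 Human primary hepatocytes dosed daily for two days (0.2% DMSO vehicle), harvested at 48 h. UGT1A1 mRNA induction measured by quantitative nuclease protection assay with chemiluminescence; gain of signal versus DMSO; cytotoxicity flagged from morphology.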

[7] = read-out: sulfotransferase (SULT2A), SULT2A1 (gene 6822); assay: CLD_SULT2A_48hr: CellzDirect (CLD) Gene Expression Assay for sulfotransferase (SULT2A) at 48 hours (AID 2283710);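 also: hits raise SULT2A1 transcript above the 0.2% DMSO vehicle baseline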
Method in brief: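 Primary human hepatocytes (two donor preparations) dosed daily for two days with chemicals at multiple concentrations, vehicle 0.2% DMSO; SULT2A1 mRNA induction at 48 h by quantitative nuclease protection assay, chemiluminescent read-out, fitted for gain of signal versus DMSO.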

[8] = STM_H9_OrnCyssISnorm_ratio: Stemina devTOX quickPredict H9 human embryonic stem cell (hESC)-based Assay for Ornithine (ORN):Cystine (CYSS) Ratio (AID 2283714)
Method in brief: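 Undifferentiated H9 hESCs exposed 72 h, media and compound replaced every 24 h; final 24-h conditioned media deproteinized and analysed by UPLC-HRMS against C13 spike-ins. Value is the internal-standard-normalized ORN/CYSS ratio versus 0.1% DMSO.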

[9] = CEETOX_H295R_MTT_cell_viability: Viability Assessment in the CeeTox HT-H295R MTT Assay (AID 2283718; active = hit-call score of the fitted dose curve at least 0.9, where 1 is the maximum; inactive = score below 0.9)
Method in brief: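 Human H295R adrenal cells, prestimulated 48 h with 10 uM forskolin, were exposed 48 h to chemicals in 0.1% DMSO. Viability was measured in the same wells by MTT (0.5 mg/ml, 4 h, 37 C), absorbance 570/650 nm, as percent of controls.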

[10] = read-out: HMG-CoA synthase (HMGCS2), HMGCS2 (gene 3158); assay: CLD_HMGCS2_48hr: CellzDirect (CLD) Gene Expression Assay for HMG-CoA synthase (HMGCS2) at 48 hours (AID 2283711)
Method in brief: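 Primary human hepatocytes from two donors dosed daily for two days, 0.2% DMSO vehicle. HMGCS2 mRNA measured 48 h after dosing by quantitative nuclease protection assay with chemiluminescent read-out; induction fitted relative to DMSO, cytotoxicity flagged by microscopy.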

[11] = biological target: Luciferin 4-monooxygenase (Photinus pyralis) (UniProt P08659); assay: CCTE_Simmons_QuantiLum_inhib_2: CCTE's Firefly Luciferase Inhibition Assay, Simmons Lab (AID 2283767);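 as to AC50: potency for inhibitors that lower luciferase luminescence relative to DMSO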
Method in brief: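 Cell-free recombinant firefly luciferase (5 ng/well) in 200mM potassium phosphate with 1 mg/ml BSA, 30 min at 37C with 8 concentrations from 5 nM to 87.5 uM [final], 0.5% DMSO. Luminescence read after D-luciferin (150uM)/dATP (147uM) reagent injection, pH 7.8; triplicates.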

[12] = ArunA_CellTiter_hNC: Viability Assessment in the ArunA Biomedical's Oris Neural Crest (hNC) Cell Migration Assay (AID 2283752)
Method in brief: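 Human H9-derived neural crest cells plated on Matrigel (60,000/well) with LIF and bFGF, incubated 16 h, then exposed 72 h to chemical in test medium. Viability measured with CellTiter Aqueous One reagent; loss of signal versus DMSO.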

[13] = ArunA_CellTiter_hNP: Viability Assessment in the ArunA Biomedical's Oris Neural Crest (hNC) Cell Migration Assay (AID 2283753)
Method in brief: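 H9-derived hNP1 neuroprogenitors, 60,000/well on Matrigel, cultured 16 h, then 72 h chemical exposure in test medium. Cell titer via CellTiter Aqueous One; positive-direction fit vs DMSO.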

[14] = ArunA_Migration_hNP: ArunA Biomedical's Oris Neuroprogenitor (hNP) Cell Migration Assay (AID 2283754)
Method in brief: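 Human H9-derived hNP1 neuroprogenitors on Matrigel with LIF/bFGF, plated around seeding stoppers for 16 h at 37C; stoppers removed at start of 72 h chemical exposure. Calcein-AM staining, fluorescence 494/517 nm in detection zone; loss-of-signal vs DMSO; cytochalasin D control.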

[15] = ArunA_Migration_hNC: ArunA Biomedical's Oris Neural Crest (hNC) Cell Migration Assay (AID 2283755)
Method in brief: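 Human H9-derived neural crest stem cells, 60,000/well on Matrigel, 16 h at 37C, then 72 h chemical exposure after seeding-stopper removal. Migration into detection zone read as calcein-AM fluorescence (ex494/em517), relative to DMSO.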

[16] = ArunA_NOG_NucleusCount: ArunA Biomedical's Neurite Outgrowth (NOG) Assay for Nucleus Count (AID 2283756)
Method in brief: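 Human H9-derived differentiated neurons were exposed for 48 h right after seeding. Hoechst-stained nuclei gated by size and intensity were counted by automated high-content imaging as viable neurons. Loss of signal vs DMSO.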

[17] = ArunA_NOG_BranchPointsPerNeurite: ArunA Biomedical's Neurite Outgrowth (NOG) Assay for Branch Points Per Neurite (AID 2283759)
Method in brief: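 Automated image analysis traced neurites (processes >10 um) from valid cell bodies after Hoechst and βIII-tubulin staining. hNN cells from H9 embryonic stem cells, 48 h exposure. Fitted bidirectionally against DMSO.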

Measured: AC50

Luciferin 4-monooxygenase (Photinus pyralis), sequence (P08659 whole entry, looked up): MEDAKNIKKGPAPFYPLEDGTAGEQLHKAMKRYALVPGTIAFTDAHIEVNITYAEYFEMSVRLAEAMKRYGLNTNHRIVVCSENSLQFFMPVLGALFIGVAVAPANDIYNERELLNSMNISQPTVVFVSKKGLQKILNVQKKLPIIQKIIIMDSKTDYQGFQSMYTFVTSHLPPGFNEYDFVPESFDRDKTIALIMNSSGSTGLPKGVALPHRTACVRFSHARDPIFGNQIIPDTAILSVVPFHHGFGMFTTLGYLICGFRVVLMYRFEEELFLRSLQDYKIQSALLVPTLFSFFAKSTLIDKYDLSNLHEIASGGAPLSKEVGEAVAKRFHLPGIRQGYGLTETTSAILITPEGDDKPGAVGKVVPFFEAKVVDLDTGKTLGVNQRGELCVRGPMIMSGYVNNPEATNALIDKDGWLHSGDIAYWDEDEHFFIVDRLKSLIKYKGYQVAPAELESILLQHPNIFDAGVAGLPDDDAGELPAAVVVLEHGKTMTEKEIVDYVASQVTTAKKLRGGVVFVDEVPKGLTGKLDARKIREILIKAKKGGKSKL

Cc1nn(-c2cc(NS(C)(=O)=O)c(Cl)cc2Cl)c(=O)n1C(F)F
inactive: [1] | [3] | [4]
active: [2] 114 nM

CSc1nc(NC(C)C)nc(NC(C)C)n1
inactive: [5] | [6] | [7] | [9] | [4]
active: [2] 220 nM | [3] 234 nM | [8] 237 nM

CCc1cccc(CC)c1N(COC)C(=O)CCl
active: [4] 27600 nM
inactive: [1]

CCOP(=O)(OCC)Oc1cc(C)nc(C(C)C)n1
inactive: [1] | [4]

CCCSP(=O)(OCC)Oc1ccc(Br)cc1Cl (stereo unspecified)
inactive: [1] | [10] | [9] | [4] | [11]

S=C1NCCN1
active: [11] 1900 nM
not listed: [5] | [7] | [8] | [9] | [10]
inactive: all other assays above

CN(C)NC(=O)CCC(=O)O
inactive: [1] | [6] | [7] | [9] | [4]

CCC(CC)Nc1c([N+](=O)[O-])cc(C)c(C)c1[N+](=O)[O-]
inactive: [1] | [6] | [4]

CCCCOC(=O)c1ccccc1C(=O)O
inactive: [1] | [9] | [4]

CC(Oc1cccc(Cl)c1)C(=O)O (stereo unspecified)
inactive: [1] | [4]

CCCOc1nn(C(=O)NS(=O)(=O)c2ccccc2C(=O)OC)c(=O)n1C
inactive: [1] | [5] | [10] | [4]

CCC(=NOC/C=C/Cl)C1=C(O)CC(C2CCOCC2)CC1=O (stereo unspecified)
active: [2] 69.9 nM
inactive: [1] | [6] | [3] | [4] | [11]

C#CCC1=C(C)C(OC(=O)C2C(C=C(C)C)C2(C)C)CC1=O (stereo unspecified)
inactive: [1] | [9] | [4] | [11]

O=c1ccc(=O)[nH][nH]1
inactive: [1] | [4] | [11]

CC(COc1ccc(Oc2ccccc2)cc1)Oc1ccccn1 (stereo unspecified)
active: [2] 70300 nM | [3] 12.4 nM
inactive: [1] | [10] | [9] | [4]

CCc1cnc(C2=NC(C)(C(C)C)C(=O)N2)c(C(=O)O)c1 (stereo unspecified)
inactive: [1] | [10] | [4]

CC[C@H](C)[C@H]1O[C@]2(C=C[C@@H]1C)C[C@@H]1C[C@@H](C/C=C(\C)[C@@H](O[C@H]3C[C@H](OC)[C@@H](O[C@H]4C[C@H](OC)[C@@H](NC)[C@H](C)O4)[C@H](C)O3)[C@@H](C)/C=C/C=C3\CO[C@@H]4[C@H](O)C(C)=C[C@@H](C(=O)O1)[C@]34O)O2
active: [7] 2000 nM | [4] 1490 nM
inactive: [1] | [10]

— PubChem BioAssay (EPA / NIEHS)
